In PubChem BioAssay AID1347044 (National Center for Advancing Translational Sciences (NCATS), 2019):
Out of some 1,400 compounds screened, about 1,100 (79%) were called active. Another 20% or so got no clear call; they are omitted. Calls come from the whole dose curve. The set was probably picked from earlier hits. These entries were drawn from the full list.

Molecular target: Atrial natriuretic peptide receptor 1 (Homo sapiens) (UniProt P16066)
Assay: Natriuretic polypeptide receptor (hNpr1) antagonism - Confirmation; note: nearly all actives have a fitted effect of over 70% in size
Conditions: HEK293 hNpr1 cGMP GloSensor luminescence, ANP-stimulated; series mostly up to 57.6 µM; activity change, negative = inhibition: at the top concentration
Protocol: In order to identify small molecular compounds that inhibit the hNpr1 receptor we developed a high-throughput assay to measure inhibition of the guanylate cyclase activity of the receptor. cGMP production was measured using a circular permutated Firefly luciferase (FLuc) enzyme functionally linked to the cGMP binding domain of human phosphodiesterase 5 (GloSensor technology pGS-40F, (Fan, F. et al. 2008). The cGMP-sensor was expressed in human embryonic kidney 293 (HEK-293) cells and FLuc activity was measured after stimulation with hNrp agonist peptide. hNrp agonists activates the receptor's associated guanylyl cyclase (GC) domain producing cGMP which then binds to the GloSensor resulting in FLuc activation, the enzymatic activity of which can be measured as bioluminescence with addition of luciferin substrate. A cytotoxicity counter-screen using the HEK-hNpr1-cGMP-sensor cells was also performed on the follow-up compounds. F. Fan, B. F. Binkowski, B. L. Butler, P. F. Stecha, M. K. Lewis, K. V. Wood, Novel genetically encoded biosensors using firefly luciferase. ACS Chem Biol 3, 346-351 (2008).
PROTOCOL TABLES (as described by Inglese J, Shamu CE and Guy RK. 2007) SEQUENCE No. (e.g., 1, 2, 3, etc.); PARAMETER (e.g., Cells, Incubation, Reagent, etc.); VALUE and DESCRIPTION. GLOSENSOR PROTOCOL 1. Cells. Seed 1500 HEK293 cGMP-sensor cells expressing hNpr1 per well in 4uL into Greiner 1536-well white/solid bottom high base, tissue culture-treated plates. 2. Incubation. Incubate plated cells at 37C in 5% CO2, 95% RH overnight. 3. Reagent. Add 1uL per well GloSensor reagent from Promega (2% final concentration) or CO2 independent media vehicle control to respective columns of Greiner 1536-well plates. 4. Incubation. Incubate plated cells at room temperature for 2 h, protect from light. 5. Compounds. Library compounds and A-71915 control added at 23 nL per well, transferred by Pin Tool. 6. Incubation. Incubate plated cells for 30 min. at room temperature, protect from light. 7. Detector. GloSensor baseline pre-read luminescence measured using CCD-based camera (Viewlux). 8. Compound. Add 1uL of hNppA peptide to 0.1 nM final concentration to stimulate hNpr1 or CO2 independent media as vehicle control. 9. Incubation. Incubate treated cells at room temperature for 20 min., protect from light. 10. Detector. GloSensor post-hNppA luminescence measured using CCD-based camera (Viewlux). NOTES (numbers refer to Sequence numbers above) 1. HEK293 cells expressing hNpr1 and GIP/pGS-40F grown to 85-95% confluence (48-72 h) in T175 culture flasks (CO2 independent media supplemented with 10% FBS, 1% Pen/Strep antibiotics and 1 ug/mL puromycin). Trypsinize and harvest cells from T175 culture flasks and filter through 40 um cell strainer. Cells counted with Invitrogen Countess (30,000,000 - 50,000,000 cells/flask). Cells diluted to a final concentration of 375 cells/uL in CO2 independent media and a Millipore multidrop used to dispense 1500 cells per well (4uL/well) into 13 1536-well Greiner White/Solid bottom, high base tissue-culture treated (TC) plates and one Aurora 1536-well Black/Clear bottom, low base, TC plate (for visual inspection of cell health throughout the duration of the assay). 2. Cells incubated overnight at ambient temperature, 24 h. at 37C in 95% RH incubator protected from light, covered with metal lid with gas-exchange holes. 3. Prepare GloSensor Reagent (Promega): Reconstitute GloSensor luciferase substrate by adding 8.2mL Hepes buffer to 250mg substrate, mix well, protect from light and stored at -80C. Prepare a fresh 12% GloSensor solution in CO2 independent supplemented plating media (see above). Mix well and store at ambient temperature, protected from light. 1uL 12% GloSensor Luciferase Reagent added (2% final concentration) to respective columns of 13 x 1536-well Greiner plate with BioRaptr, 1uL CO2 independent plating media added to respective columns as vehicle control with BioRaptr. 4. […]
Potency is the fitted concentration of half-maximal effect.

Sequence of Atrial natriuretic peptide receptor 1 (Homo sapiens) (P16066 whole entry, looked up): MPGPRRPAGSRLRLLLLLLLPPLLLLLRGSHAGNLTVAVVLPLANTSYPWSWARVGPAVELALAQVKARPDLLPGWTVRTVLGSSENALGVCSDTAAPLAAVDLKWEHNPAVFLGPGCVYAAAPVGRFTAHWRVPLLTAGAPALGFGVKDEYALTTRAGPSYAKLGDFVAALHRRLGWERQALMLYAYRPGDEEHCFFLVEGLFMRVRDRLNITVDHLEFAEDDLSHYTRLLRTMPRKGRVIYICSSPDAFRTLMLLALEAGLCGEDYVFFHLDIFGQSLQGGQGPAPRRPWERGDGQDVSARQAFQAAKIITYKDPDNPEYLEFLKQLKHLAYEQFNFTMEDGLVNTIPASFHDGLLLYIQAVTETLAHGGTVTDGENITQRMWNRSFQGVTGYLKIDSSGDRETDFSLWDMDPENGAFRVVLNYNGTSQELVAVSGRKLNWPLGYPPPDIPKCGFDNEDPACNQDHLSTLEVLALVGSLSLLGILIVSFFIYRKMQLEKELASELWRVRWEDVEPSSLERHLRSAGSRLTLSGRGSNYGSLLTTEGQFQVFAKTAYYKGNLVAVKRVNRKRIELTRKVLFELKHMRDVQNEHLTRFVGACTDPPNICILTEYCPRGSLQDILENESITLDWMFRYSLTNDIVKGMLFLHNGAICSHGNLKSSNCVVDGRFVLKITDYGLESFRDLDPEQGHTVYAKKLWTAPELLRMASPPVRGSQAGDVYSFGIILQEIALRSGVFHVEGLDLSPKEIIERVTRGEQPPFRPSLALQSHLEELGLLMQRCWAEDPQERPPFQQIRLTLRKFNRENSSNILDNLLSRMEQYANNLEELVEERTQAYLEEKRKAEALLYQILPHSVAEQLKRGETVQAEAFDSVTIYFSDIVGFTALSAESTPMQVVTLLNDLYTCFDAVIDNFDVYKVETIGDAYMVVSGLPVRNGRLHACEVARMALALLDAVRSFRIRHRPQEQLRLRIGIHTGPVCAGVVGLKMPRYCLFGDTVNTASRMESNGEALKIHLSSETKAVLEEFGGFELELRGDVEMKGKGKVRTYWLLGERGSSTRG

Potency, active:
O=C1NCN(Cc2ccc(Cl)cc2)C12CCN(Cc1ccccc1)CC2 15.3 µM, OC1(Cc2cc(-c3ccccc3)no2)CCN(c2ncncn2)CC1 7.69 µM, O=C(c1ccccc1)N1CCC(C(=O)N2CCC(Cc3nc(-c4ccc(F)cc4)no3)CC2)CC1 17.2 µM, N#Cc1cccc(CN2CCC(C3=NC(O)c4cc(F)ccc4N3)CC2)c1 (stereo not drawn) 15.3 µM, O=C(c1ccc2cc[nH]c2c1)N1CCC2(CC1)N=C(c1ccc(Cl)cc1)NO2 19.3 µM, COc1cccc(NC(=O)Cn2c(N(C)Cc3ccccc3)nc(C)cc2=O)c1 10.9 µM, CC(C)c1nncn1C1CCN(S(=O)(=O)c2cccc(Br)c2)CC1 19.3 µM, O=C(c1cc(F)ccc1Cl)N1CCN(c2cc(-c3ccc(F)cc3)[nH]n2)CC1 27.3 µM, CN(Cc1csc(-c2ccccc2)n1)c1cc(C2CC(O)C2)nc(N)n1 (stereo not drawn) 2.43 µM, COc1ccc(-c2noc(CC3CCN(C(=O)Cc4ccc(OC)c(OC)c4)CC3)n2)cc1 3.43 µM, CN1CCN(C(=O)C(C)(C)Oc2nn(Cc3cccc(Cl)c3)c3ccccc23)CC1 28 µM, Cc1ccc2nc(C3CCCN(Cc4ccc(C#N)cc4)C3)[nH]c(=O)c2c1 (stereo not drawn) 24.3 µM, O=[S+]1([O-])NCC2(CCCN(Cc3ccc(C(F)(F)F)cc3)C2)Oc2ncccc21 (stereo not drawn) 24.3 µM, O=C(c1ccc(F)cc1F)N1CCN(c2cc(-c3ccc(Cl)cc3)[nH]n2)CC1 17.2 µM, Cc1ccc2c(c1)nc1n2[C@@H](CNS(=O)(=O)c2ccccc2)COC1 35.3 µM, Cc1ccc(OCc2nc(C3CCN(C(=O)CCc4nc5ccc(Cl)cc5[nH]4)CC3)no2)cc1 24.3 µM, COc1ccccc1Nc1cnc2ccc(N(C)Cc3cccnc3)nn12 31.4 µM, Cc1noc(C)c1-c1cc(-c2ccccc2Oc2ccccc2)cn2cncc12 19.8 µM, Cc1ccc(C(=O)N2CCN(c3cc(-c4ccc(Cl)cc4)[nH]n3)CC2)c(C)c1 6.11 µM, COc1ccc(OCC2(C)COc3ccc(C(=O)Nc4cccnc4)cc3N2)cc1 (stereo not drawn) 35.3 µM, COc1ccc(-c2noc(CC3CCN(C(=O)Cc4ccc(C)cc4)CC3)n2)cc1 27.3 µM, O=C1c2cnc(-c3ccc(Cl)cc3)nc2OCCN1Cc1ccccc1 35.3 µM, COc1ccc(C2Cn3nnc(C(=O)N4CCN(C(=O)c5ccc(C)cc5C)CC4)c3CO2)cc1 (stereo not drawn) 24.3 µM, CCc1ccc(C(=O)N2CCN(c3cc(-c4ccc(F)cc4)[nH]n3)CC2)cc1 24.3 µM, CC1(C(=O)NCc2ccc3c(c2)OCO3)CCc2cnc(NCc3ccccc3)nc21 (stereo not drawn) 35.3 µM, COc1ccc(CCNC(=O)c2noc(-c3ccc(C)cc3)n2)cc1OC 24.3 µM, O=C(c1ccccc1)N1CCNc2cnc(Nc3cccc(C(F)(F)F)c3)nc2C1 31.4 µM, Cc1cc(N2CCCC(Cn3cc(Cc4ccccc4)nn3)C2)nc(N)n1 (stereo not drawn) 6.11 µM, O=c1[nH]c(C2CCCN(Cc3ccccn3)C2)nn1-c1ccc(Cl)cc1 (stereo not drawn) 6.85 µM, COc1ccc(C2Cn3nnc(C(=O)N4CCN(C(=O)c5cccc(Cl)c5)CC4)c3CO2)cc1 (stereo not drawn) 13.7 µM, O=C(NCC1CC1)c1nc2c(o1)CCN(Cc1cccc(F)c1F)CC2 28 µM, O=C(c1ccc(Cl)cc1)N1CCCC(n2cc(-c3nc(-c4ccccc4)no3)nn2)C1 (stereo not drawn) 19.3 µM, O=C(c1ccc(F)cc1Cl)N1CCC(n2cc(-c3nc(-c4ccccc4)no3)nn2)C1 (stereo not drawn) 4.32 µM, Cc1cc(CNC(=O)c2ccc(-c3ccccc3Cl)o2)n(C)n1 24.3 µM, Cc1noc(C)c1-c1cnc2[nH]cc(CC(=O)N3CCOCC3)c2c1 31.4 µM, CC(C)(C)c1csc(NC(=O)c2ccc3c(c2)OCCN(C2CCC2)C3)n1 35.3 µM, COc1ccc(S(=O)(=O)N2CCc3c(C(=O)NCCc4ccccn4)cccc32)cc1 24.3 µM, Cc1cccc(C(=O)N2CCC(Oc3ccc(-c4noc(C(C)C)n4)cc3)C2)c1 (stereo not drawn) 27.3 µM, Cc1cccc(CN2CCc3nc(C(=O)Nc4ccc(Cl)cc4)oc3CC2)c1 9.94 µM, COc1cccc(-c2noc(CC3CCN(C(=O)c4ccc(F)cc4)CC3)n2)c1 6.11 µM, CC(C)c1noc(-c2cn(C3CCN(C(=O)c4ccc(N(C)C)cc4)C3)nn2)n1 (stereo not drawn) 15.3 µM, O=C(Cc1c[nH]c2ncc(-c3ccccc3F)cc12)N1CCOCC1 31.4 µM, O=C(c1ccccn1)N1CC(Oc2ccc(-c3noc(C4CC4)n3)cc2)C1 17.2 µM, COc1ccc(CC(=O)N2CCC(Cc3nc(-c4ccccc4)no3)CC2)cc1OC 12.2 µM, COc1ccc(CN2C(=O)CO[C@H]3CN(Cc4ccc5c(c4)OCO5)C[C@H]32)cc1 31.4 µM, C1CCC(COCCc2noc(C3CNC3)n2)C1 21.7 µM, COc1ccc(-c2noc(CC3CCN(C(=O)CC4CCCCC4)CC3)n2)cc1 10.9 µM, CC1=NS(=O)(=O)N(C)C=C1C(=O)OCc1nc(-c2ccc(C)cc2)no1 10.9 µM, CC(C)c1cc(C(=O)N2CCC(n3cc(-c4ccccn4)nn3)CC2)n(C)n1 13.7 µM, COc1cccc(CNC(=O)Cn2c(N(C)Cc3ccccc3)nc(C)cc2=O)c1OC 24.3 µM, Cc1c[nH]c(CN2CCCC(CCc3ccc(F)cc3F)C2)c(C)c1=O (stereo not drawn) 3.43 µM, COC(=O)c1cccc(NC(=O)CCNc2c(C)nc3cnccn23)c1 21.7 µM, O=C(NCc1nnc2cc(-c3nc(C4CC4)no3)ccn12)c1ccc(F)cc1Cl 17.2 µM, COc1ccc(-c2noc(CC3CCN(C(=O)Cc4ccccc4)CC3)n2)cc1 24.3 µM, Cc1nc(-c2ccncc2)ncc1C(C)Nc1ncnc(C)c1C (stereo not drawn) 21.7 µM, Cc1nn2c(c1-c1ccccc1-c1ccccc1)N(CC1CC1)CCC2 2.8 µM

Activity change, negative = inhibition, inactive:
COc1cccc(C2C(C(=O)Nc3ccccc3)=C(C)N=C3SC=C(CC(=O)NCC(C)C)N32)c1 (stereo not drawn) -27.5%, CCN(CCCNC(=O)c1nnn2cc(-c3ccccc3)[nH]c(=O)c12)c1ccccc1 -27.6%
